Usually inhibition stands for the change of the read-out against control, counted positive when it falls.

Here are results for 53 compounds from PubChem BioAssay AID1906 (The Scripps Research Institute Molecular Screening Center, 2009).

Hit rate of the full screen: of about 300,000 compounds, about 1,500 (0.5%) were called active. Only a selection was taken, and actives are over-represented in it overall. Unmarked numbers belong to inactive results.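 How the source made its calls: active means inhibition above the mean of all tested compounds plus 3 SD, set per screening campaign (cut at about 17% in these data); inactive means the rest.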

The test system of this test is cathepsin L1 (Fasciola hepatica). As to the kind of experiment: Fasciola hepatica cathepsin L1 inhibitors, primary screen, counter-screen for PFM18AAP inhibitor project, biochemical, QFRET, fluorogenic peptide substrate (AID 1906).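 Further: 0% = plate median of test compound wells and 100% = 1 µM Z-Phe-Ala-diazomethylketone.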 The following applies: recombinant F. hepatica cathepsin L1, Z-Leu-Arg-MCA fluorescence; at 5.96 µM; hits give high values.
Turning to `O=C(CN1C(=O)c2ccccc2C1=O)NCc1ccc(C(=O)O)cc1`, the inhibition was 10.4%.
The same measure for `C/C(=N\NC(=O)c1cccnc1)c1ccc(-c2ccccc2)cc1`: 2.6%; for `COC(=O)c1ccc(NC(=O)CSc2nnc(Cc3cccn3C)n2-c2ccc(F)cc2)cc1`: 6.5%; for `Cc1ccc(NC(=O)Nc2cccnc2)cc1`: -1.42%.
The same measure for `Cc1ccc(NC(=S)N(Cc2ccco2)C(C)c2cccs2)cc1` (stereo not drawn): 22.4% (active).
In the case of `COC(C[C@@H]1O[C@@H]1C(=O)[C@@H](C)OCc1ccccc1)OC` it was 9.96%.
Regarding `N#Cc1c(N2CCCCC2)nc(N)c2c(N)nc(SCC(=O)O)cc12`, the inhibition was 1.83%.
In the case of `N#Cc1ccccc1NC(=O)c1cccc(COc2ccc(Cl)cc2Cl)c1` it was 2.17%; in that of `CC12CCC(=O)N1C(C(=O)Nc1ccc(F)c(F)c1F)CS2` (stereo not drawn), 2.04%.
The same measure for `CNc1nc(SC)nc(N(C#N)CC(=O)OC)n1`: 42.3% (active); for `Cc1ccc(NC(=S)N(CCN2CCCCC2)Cc2ccco2)cc1C`: -2.51%; for `COc1ccc(C(CCN(Cc2ccc(OC)c(OC)c2)C(=O)CCl)c2ccccc2)cc1` (stereo not drawn): 59.9% (active).
In the case of `Cc1cnc(C(=O)Oc2cccc(Cl)c2Cl)cn1` it was -0.8%; in that of `CCN(Cc1ccccc1)C(=O)Cc1ccc(OC)c(S(=O)(=O)N2CCOCC2)c1`, -0.92%; in that of `COc1ccc(C2=NS(=O)(=O)N(C)C(C(=O)NC(C)c3ccccc3)=C2)cc1` (stereo not drawn), 11.2%.
As for `COc1ccc(CCNS(=O)(=O)c2cn(C)nc2C)cc1`, the inhibition was -5.7%.
Turning to `COc1cc(C(=O)N2CCN(C3CCC(C)CC3)CC2)cc(OC)c1OC` (stereo not drawn), the inhibition was 1.26%.
The same measure for `Cc1cc(NC(=O)CCC(=O)N(Cc2ccccc2)C(C(=O)NC2CCCC2)c2ccc(C)o2)no1` (stereo not drawn): 29.5% (active); for `Cc1ccccc1-c1ccc(Nc2ccc(C(=O)N3CCOCC3)cc2)nn1`: 0.35%; for `Cc1ccccc1NC(=O)c1ccc(COc2ccc3c(C)cc(=O)oc3c2)cc1`: 1.96%.
The same measure for `COc1ccc(CC(NC(C)=O)C(=O)N2CCN(C(=O)Nc3cccc(Cl)c3)CC2)cc1OC` (stereo not drawn): -4.54%; for `COCCCN(C(=O)Cn1ncc2c(=O)oc3ccc(C)cc3c21)C(C)c1ccncc1` (stereo not drawn): 3.63%; for `CCCC(O)(CCC)C(=O)NN(C(=O)CCl)c1cccc(C)c1`: 27.6% (active).
The same measure for `O=C(COC(=O)c1cc(S(=O)(=O)N2CCCCC2)ccc1Cl)NCc1ccco1`: -8.1%; for `CCOC(=O)C(C)n1cnc2scc(-c3ccc(C)c(C)c3)c2c1=O` (stereo not drawn): 3.75%; for `O=C1CC2(CCN(C(=O)COc3ccc(F)cc3)CC2)Oc2ccccc21`: -0.88%.
As to `CCC(C)N1CC(=O)N2Cc3[nH]c4ccccc4c3C[C@H]2C1=O` (stereo partly drawn), the inhibition was 5.23%.
The same measure for `C=CCNC(=O)CSc1nc2scc(-c3ccco3)c2c(=O)n1CC=C`: 35.5% (active); for `Cc1ccc(N(C(=O)c2snc(C(N)=O)c2N)C(C(=O)NCC2CCCO2)c2c[nH]c3ccccc23)cc1` (stereo not drawn): -0.55%.
The same measure for `OCCNc1nc(Nc2ccc(Cl)c(Cl)c2)nc2ccccc12`: 2.53%.
The same measure for `O=C(CCl)NNc1cccc(Cl)n1`: 87.5% (active); for `Cc1c(C=O)c2ccccc2n1CCOc1ccccc1`: 1.89%; for `CCc1cccc(NC(=O)CCC(=O)O)c1`: -3%.
`COc1ccc(Cl)cc1NC(=O)c1cccc(N2C(=O)C3CC=CCC3C2=O)c1` (stereo not drawn): the inhibition was 0.1%.
For `CCCCC(=O)Nc1nnc(S(=O)(=O)N(C)Cc2ccco2)s1`, the inhibition is -1.17%.
As to `CC(=O)N1C(=O)/C(=C2\SC(=S)N(NC(=O)c3ccc(O)cc3)C2=O)c2ccccc21`, the inhibition is 20.6% (active).
The same measure for `O=C(O)CC(c1ccccc1F)N1Cc2ccccc2C1=O` (stereo not drawn): 0.38%; for `CCOc1cc(N2CCOCC2)c(OCC)cc1NC(=O)c1ccc(C)s1`: -0.83%; for `O=C1CSC(=S)N1c1ccc(O)cc1`: 2.41%.
In the case of `COc1ccc(N2CCN(C(C)=C3C(=O)c4ccccc4C3=O)CC2)cc1` it was 0.37%; in that of `CC1(C)NC(=O)N(CCCCSc2ccc(Cl)cc2)C1=O`, 3.34%; in that of `C[C@@H](O)c1nc2ccccc2n1N`, -3.93%.
The same measure for `O=c1[nH]c(/C=C/c2cccc(Br)c2)nc2ccccc12`: 49.9% (active); for `COc1cccc(OCc2nnc3n2N=C(c2ccccc2)C(CC(=O)O)S3)c1` (stereo not drawn): -0.13%; for `Cc1cc(C)n(-c2nc(O)cc(=O)[nH]2)n1`: -2.61%.
On to `O=C(NCc1ccco1)c1nc(-c2ccccc2)n(-c2ccccc2)n1`, for which the inhibition is -1.81%.
The same measure for `CCCc1nnc(SCC(=O)Nc2ccc(C(=O)OCC)cc2)o1`: 22.8% (active).
In the case of `COn1c(=O)c(=O)n(OC)c2ccccc21` it was 2.56%.
The same measure for `CCOC(=O)c1sc(NC(=O)CCN2CCOCC2)c(C(=O)OCC)c1C`: 4.35%; for `Cc1ccccc1OCC(=O)Nc1nnc(S(=O)(=O)N2CCCC2)s1`: 3.28%.
On to `CCOc1cc(C)ccc1OCc1nnc(SCC(=O)Nc2cccc(C(=O)O)c2)n1-c1ccccc1`, for which the inhibition is -6.39%.
In the case of `COc1ccc(Cl)cc1C(=O)NCC#N` it was 21% (active); in that of `COC(=O)c1ccccc1Oc1c(F)c(F)nc(N2CCOCC2)c1F`, 0.49%.
